PubChem BioAssay AID624483 (NMMLSC, 2012)
Screen size: about 360,000 compounds; about 11,000 (3.1%) were called active. Roughly 2% stayed inconclusive and do not appear here. The sample holds actives, similar compounds and a random draw of the others, so the mix is not that of the screen. Values without a mark were called inactive. Cut-off read from the data, not from the text of the source: active = fluorescence intensity above about 16000; inconclusive = no clear call, values can overlap the other calls; inactive = below that.

assay: compound fluorescence in toxin protease inhibitor counterscreen, primary screen, artefact control for toxin protease inhibitor project, biochemical, multiplex microsphere, HTS (AID 624483); details: compound autofluorescence counterscreen, microsphere flow cytometry; stronger effect = higher value

In order of falling fluorescence intensity:
1. COc1ccc(-n2ncc3c(N4CCCc5ccccc54)ncnc32)cc1  11300
2. COc1cc(/C=C(/NC(=O)c2ccccc2)C(=O)Nc2cccc(O)c2)c([N+](=O)[O-])cc1OC  11300
3. CCc1cc(Br)ccc1NC(=O)C1CCCO1 (centres undefined)  10900
4. Cc1ccccc1C1=NC(C(F)(F)F)(C(F)(F)F)c2c(n(-c3ccc(F)cc3)c(=O)[nH]c2=O)N1  10500
5. Cc1ccc(NC(=O)NC(=O)N(C2CCCCC2)S(=O)(=O)c2ccccc2)cc1  9210
6. COc1ccc(C2=NO[C@@H]3C(=O)N(Cc4ccccc4)C(=O)[C@H]23)cc1OC  8330
7. Cc1c(C(=O)NNC(=O)c2ccncc2)oc2ccccc12  6810
8. COc1cc(C2C(C(=O)Nc3ccccc3OC)=C(C)Nc3ncnn32)ccc1O (centres undefined)  6420
9. CC1Cc2[nH][nH]c(=O)c2C(C2CC2)O1 (centres undefined)  6380
10. CC(C)C[C@@H]1COc2cc(N3CCC[C@@H]3CO)ccc2S(=O)(=O)N1  6270
11. CC1CCN(c2ccc([N+](=O)[O-])c(SCCO)c2)CC1  6270
12. CCOc1ccc(-c2nnn(CC(=O)N3CCN(c4ccc(F)cc4)CC3)n2)cc1OCC  6120
13. Cc1cc2nc(-c3ccc(Cl)cc3)c(Cc3cccc(F)c3)n2c(C)c1Br  6020
14. COC(=O)c1ccc2nc(-c3cccc(Br)c3)c(Cc3ccccc3C(F)(F)F)n2c1  5960
15. O=C(COC(=O)/C=C/c1ccc(OC(F)F)cc1)NC1CCCCC1  5950
16. CCCCc1c(-c2ccc(Br)cc2)ncn1CCc1ccccc1OC  5930
17. O=C(NC1CCCC1)C1c2ccccc2OCC(=O)N1Cc1ccccc1 (centres undefined)  5910
18. O=C(c1ccc(C(F)(F)F)cc1)N1CCC(=O)N([C@H](COCc2ccccc2)Cc2ccccc2)CC1  5850
19. O=S1(=O)CC(N2CCN(Cc3ccccc3F)CC2)CN1Cc1cn(Cc2ccccc2)nn1 (centres undefined)  5590
20. CN(Cc1ccccc1F)c1cc2c(c3c1ccn3C)C1CCC2O1 (centres undefined)  5510
21. Cc1nnc(SCC(=O)Nc2ccc(S(=O)(=O)Nc3ccc(Cl)nn3)cc2)s1  5340
22. Cc1cc(C)c(S(=O)(=O)NN=C2c3ccccc3[C@H]3Cc4csc[n+]4[C@@H]23)c(C)c1  5040
23. CC(C)C[C@H]1CNC(=O)C(=O)N1C[C@H]1CCCN1C[C@H](Cc1ccc(O)cc1)N1C[C@H](CC(C)C)N(CC2CCCCCC2)C(=O)C1=O  4880
24. COc1ccc(NC(=O)CN2C(=O)COc3ccc(S(=O)(=O)N4CCOCC4)cc32)cc1  4800
25. C=CCNC(=O)CC12CC3CC(C1)CC(CC(=O)NCC=C)(C3)C2  4730
26. COCCCNC(=S)NCCNc1nc2cc(C)c(C)cc2cc1C#N  4720
27. CNC(=O)CN1C(=O)NC(c2ccccc2)(c2ccccc2)C1=O  4630
28. CC(=O)N1CCC(N(C(=O)Nc2ccc(Cl)cc2)C(C)C)CC1  4610
29. COc1ccc(CCCc2nnc(SCc3nc4ccccc4c(=O)[nH]3)n2C)cc1  4610
30. CC(C)(C)C(=O)CSc1nc2ccccc2o1  4330
31. CCn1c(SCC(=O)NC2CC2)nnc1-c1ccncc1  4270
32. COC(C[C@@H](O)[C@H](C)[C@H](O)COCc1ccccc1)OC  4260
33. CCOc1ccc(-c2nnn(CC(=O)N3CCN(c4ccc(OC)cc4)CC3)n2)cc1OCC  4250
34. Oc1ccc2ccc3cccc[n+]3c2c1  4220
35. COc1cccc(C(O)c2ncc(-c3ccc4ccccc4c3)[nH]2)c1 (centres undefined)  4120
36. COc1ccc(-n2ncc3c(SCC(=O)NNC(C)=O)ncnc32)cc1  3990
37. COc1ccc(NC(=O)C2Cc3c(-c4cccc(NC(C)=O)c4)ccnc3O2)cc1OC (centres undefined)  3970
38. O=C(NCCO)c1cccc(-c2cccc3nccn23)c1  3960
39. S=C(NCCCc1cnc[nH]1)NCCCN(Cc1ccc(Cl)c(Cl)c1)c1ccc(Br)cn1  3910
40. OCCNc1nc(Nc2ccc(Cl)c(Cl)c2)nc2ccccc12  3890
41. CCCC(=O)N1CCC1(C)C(=O)NCc1ccc(C(C)C)cc1 (centres undefined)  3880
42. Nc1ccccc1Sc1cc(Cl)nnc1Cl  3840
43. C[C@H](CO)N1C[C@H](C)[C@@H](CN(C)Cc2ccc(-c3ccccc3)cc2)Oc2ccc(NC(=O)Cn3cnnn3)cc2C1=O  3780
44. COc1ccc(CN2CCN(Cc3ccc(OC)c(OC)c3OC)CC2)cc1  3740
45. CCCNC(=O)C1(C)CCN(Cc2csc(-c3ccc(Cl)cc3)n2)C1 (centres undefined)  3720
46. COc1ccc(/C=N/Nc2nc(-c3ccc(C)cc3)c(C#N)c(=O)[nH]2)cc1  3690
47. Nc1nc(SCc2cccc(Br)c2)n[nH]1  3680
48. COc1ccc(NC(=O)CSc2nc3ccccc3c(=O)n2C)cc1  3680
49. Cc1c(C(C)CCCO)oc(=O)c2c1Oc1c(C)c(C(C)C[C@@H](C)O)oc(=O)c1C2 (some centres undefined)  3640
50. COc1ccc(-c2ccc(C(=O)NCCN3CCOCC3)c3occc23)c(C)c1  3620
51. CC1(C(=O)NS(=O)(=O)c2ccccc2)CCN1C(=O)C/C=C/c1ccccc1 (centres undefined)  3600
52. Cc1cc2ccccn2c1C(=O)c1cccc(F)c1  3460
53. Cc1ccccc1S(=O)(=O)NC(=O)C1(C)CCN1C(=O)Cc1ccc(Cl)cc1Cl (centres undefined)  3450
54. CCOC(=O)c1ccc(NC(=O)c2ccc(NC(=O)C3CCCO3)cc2)cc1 (centres undefined)  3420
55. CN(C)CCCOc1ccc(-c2ccc3nccn3c2)cn1  3380
56. Cc1ccc(NC(=O)c2ccco2)cc1  3370
57. COc1ccccc1N1CCN(Cc2cc(OC)c3c(c2)OCO3)CC1  3350
58. COc1cccc(-c2nc3ccc(N4CCN(C)CC4)cc3[nH]2)c1  3340
59. Cc1ccc(-n2nc3cc(C)c(NC(=O)c4cccnc4)cc3n2)cc1  3240
60. O=C(CN1C(=O)NC2(CCCCCC2)C1=O)Nc1ccc([N+](=O)[O-])cc1  3160
61. O=C(COc1ccc(Cl)cc1Cl)NCCCNC(=O)c1cnccn1  3160
62. Cc1nc([N+](=O)[O-])cn1CC(=O)Nc1ccc(Cl)cc1  3080
63. CC=CCn1c(SCCCc2ccccc2)nc2c1c(=O)[nH]c(=O)n2C  3020
64. CCCNC(=O)c1cc(C2CCCCN2C(=O)OC)on1 (centres undefined)  3000
65. CN(C(=O)CN1CCN(c2cc(-c3ccc(OCc4ccccc4)cc3)ncn2)CC1)c1ccccc1  2960
66. CC1(C(=O)NS(=O)(=O)c2ccccc2Cl)CCN1C(=O)c1cccc(F)c1 (centres undefined)  2940
67. CCN(CC)C(=O)CSc1nc2ccccc2o1  2780
68. COc1ccccc1NC(=O)C1=C(C)Nc2ncnn2C1c1ccc(C)o1 (centres undefined)  2690
69. CC(=O)C1=C(O)C(=O)N(c2ccc(S(N)(=O)=O)cc2)C1c1ccccc1F (centres undefined)  2660
70. CC(=O)Nc1ccc(S(=O)(=O)NC2(C(F)(F)F)C(=O)Nc3c2c(=O)[nH]c(=O)n3Cc2ccccc2)cc1 (centres undefined)  2630
71. COc1ccc(OCc2ccc(-c3nc4ccccc4c(=O)n3N)o2)cc1  2450
72. Nc1nnc(SCC(=O)Nc2ccc3nc(SCC(=O)Nc4ccccc4)sc3c2)s1  2450
73. O=C(N1CCCC1)C12CC3CC(C1)CC(C(=O)N1CCCC1)(C3)C2  2410
74. CCOc1ccc2nc(Cl)c(C3CC(c4ccccc4)=NN3C(=O)c3cccs3)cc2c1 (centres undefined)  2410
75. C=CCc1cccc2cc(C(=O)NC3CCCC3)c(=O)oc12  2230
76. CCC(C)(C(=O)Nc1ccccc1C)N(C(=O)CNC(C)=O)c1ccc(C)cc1 (centres undefined)  2200
77. Cc1ccnc(SCCn2c(Br)nc3c2c(=O)[nH]c(=O)n3C)n1  2110

In the case of CC(c1ccco1)N(C(=O)Nc1ccccc1)C1CCCCC1 (centres undefined), the fluorescence intensity is reported as 20500 (active).
For COc1ccc(C(=O)Cn2nnc(-c3ccc(N4CCOCC4)cc3)n2)cc1OC, the fluorescence intensity was 24200 (active).
For COc1ccccc1NC(=O)C1=C(C)Nc2nnnn2C1c1cccc(Br)c1 (centres undefined), the fluorescence intensity was 20400 (active).
In the case of COc1ccc(-n2ncc3c(N4CCc5ccccc54)ncnc32)cc1, the fluorescence intensity is reported as 22400 (active).
In the case of O=C(NCC12CC3CC(C1)CC(CNC(=O)N1CCCC1)(C3)C2)N1CCCC1, the fluorescence intensity is reported as 16800 (active).
In the case of Cc1ccc(C(=O)CSc2nc3ccccc3c(=O)n2N)o1, the fluorescence intensity is reported as 19100 (active).
With COc1ccccc1N1CCN(Cc2ccc(OC)c3ccccc23)CC1 the fluorescence intensity was 21400 (active).
For COc1ccc(/C=N/Nc2nc3ccccc3c(=O)[nH]2)cc1, the fluorescence intensity was 19400 (active).
In the case of Cn1c(=O)c2c(nc(Br)n2CCSc2nc3ccccc3o2)n(C)c1=O, the fluorescence intensity is reported as 20900 (active).
In the case of Cn1c(=O)[nH]c(=O)c2c1nc(Br)n2CCCCSc1nc2ccccc2o1, the fluorescence intensity is reported as 24200 (active).
In the case of Cc1ccc(-n2nc3cc(Cl)c(NC(=O)c4ccco4)cc3n2)cc1, the fluorescence intensity is reported as 20600 (active).
For O=[N+]([O-])c1c(NCCO)cc(Sc2nc3ccccc3s2)c2nonc12, the fluorescence intensity was 16100 (active).
With Cc1c(C=O)c2ccccn2c1C(=O)c1ccncc1 the fluorescence intensity was 20400 (active).
In the case of O=c1[nH]c(=O)n(Cc2ccco2)c2c1C(C(F)(F)F)(C(F)(F)F)N=C(c1ccco1)N2, the fluorescence intensity is reported as 24800 (active).
For Cc1ccc2nc(NCCCNC(=O)c3cnccn3)c(C#N)cc2c1, the fluorescence intensity was 20100 (active).
With COC(=O)c1cc(OC)c(OC)cc1NC(=O)C1CCCO1 (centres undefined) the fluorescence intensity was 18500 (active).
For CN1CCN(c2ccc([N+](=O)[O-])c(Sc3nc4ccccc4[nH]3)c2)CC1, the fluorescence intensity was 16500 (active).
